Inhibition data for 24 compounds are collected here from ChEMBL document CHEMBL1157539, “Thousands of chemical starting points for antimalarial lead identification” (Nature, 2010).

Several values for one entry are separate records, joined by “and”; a condition that tells them apart may be missing. Equal values may be shown once.

In this assay the test system is Plasmodium falciparum. Description: GSK_TCMDC: Inhibition of Plasmodium falciparum 3D7 in whole red blood cells, using parasite LDH activity as an index of growth. Test compounds present at 2uM. It counts as functional.
What is called Inhibition is the share of the control response that was lost under treatment. Lower therefore signals little suppression. For the compound `Br.CCOC(=O)c1ccc(CC(C)NCC(O)c2cccc(C(F)(F)F)c2)cc1` (centres undefined), the Inhibition is reported as 100%. For `C/C=C1\CN2CC[C@H]1C[C@@H]2[C@@H](O)c1ccnc2ccc(O)cc12` the value was 98%; for `COc1ccc(CC(C)NCC(O)c2cccc(C(F)(F)F)c2)cc1` (centres undefined), 98%; for `Cc1[nH]c2ccccc2c1C1=CCN(CC2CC2C(=O)c2ccccc2)CC1` (centres undefined), 95%. Compound `COc1cc2nc(N(C)C3CCN(Cc4ccccc4)CC3)nc(N)c2cc1OC` registered an Inhibition of 99%.

`CNC(=O)c1ccc2[nH]cc(C3CCN(CC4CCC(NC(=O)/C=C/c5ccc(Cl)c(Cl)c5)CC4)CC3)c2c1` (centres undefined) yielded an Inhibition of 100%. The compound `Cc1cc2cc(CNCCc3ccccc3Br)ccc2nc1N.Cl` gave an Inhibition of 98%. For `c1ccc(C(OCCC2CCN(Cc3cccc4cccnc34)CC2)c2ccccc2)cc1` the value was 99%; for `C=C[C@H]1CN2CC[C@H]1C[C@H]2[C@H](OS(=O)(=O)O)c1ccnc2ccccc12`, 99%. The compound `CC1(CCCCN2CC=C(c3c[nH]c4ccccc34)CC2)C(=O)Nc2ccccc21` (centres undefined) gave an Inhibition of 94%. Under `Cc1cccc(C(=O)Nc2ccnc(N(C)C3CCN(CC(C)C)CC3)c2)c1.O=C(O)C(F)(F)F` stands 95%; under `Cc1ccc2c(C3=CCN(CCCCC4(C)C(=O)Nc5ccccc54)CC3)c(C)[nH]c2c1` (centres undefined), 95%.

Turning to `Cl.c1ccc2c(NCCCCCCCCCNc3c4ccccc4nc4ccccc34)c3ccccc3nc2c1`, the Inhibition is recorded as 100%.

As for `COC(=O)c1ccc(CC(C)NCC(O)c2cccc(C(F)(F)F)c2)cc1` (centres undefined), the Inhibition is 94% and 97%. `Cc1ccc(/C=C/C(=O)NC2CCC(CN3CCC(c4c[nH]c5ccccc45)CC3)CC2)cc1` (centres undefined) registered an Inhibition of 100%.

The compound `CNCC(O)c1cc(Cl)c(Cl)cc1C.Cl` (centres undefined) yielded an Inhibition of 98%. As to `COCCNCc1cccc(-c2ccc(CN(C(=O)Nc3ccccc3)C3CCN(Cc4ccccc4)CC3)cc2)c1.O=C(O)C(F)(F)F`, the Inhibition is listed as 100%. The compound `CC(=O)Nc1ccc(CN2CCC(N(C)c3cc(NC(=O)c4cccs4)ccn3)CC2)cc1.O=C(O)C(F)(F)F` gave an Inhibition of 100%.

As to `CC[C@H]1CN2CC[C@@H]1C[C@@H]2[C@@H](O)c1cc(-c2ccc(F)cc2)nc2ccc(OC)cc12.Cl`, the Inhibition was determined as 98%.

For the compound `COCCNCc1cccc(-c2ccc(CN(C(=O)NC3CCCCC3)C3CCN(Cc4ccccc4)CC3)cc2)c1.O=C(O)C(F)(F)F`, the Inhibition is 100%.

Regarding `CC1(C)CCCN(C(=O)Cc2ccc3c(c2)CCCC3)C1CN1CC=CC1.Cl` (centres undefined), the Inhibition is reported as 98%. Compound `CC[C@H]1CN2CC[C@H]1C[C@@H]2[C@@H](O)c1ccnc2ccc(OC)cc12.Cl` displayed an Inhibition of 100%.

As for `CC[C@H]1CN2CC[C@H]1C[C@H]2[C@H](O)c1cc(/C=C/c2ccc(F)cc2)nc2ccc(OC)cc12.Cl`, the Inhibition was 99%.

Compound `Cc1cccc2[nH]cc(C3CCN(CC4CCC(NC(=O)/C=C/c5ccc(Cl)c(Cl)c5)CC4)CC3)c12.Cl` (centres undefined) returned an Inhibition of 100%.
